# Data reported in PubChem BioAssay AID2284385 (EPA ToxCast).
# Values joined by “and” are separate entries in the source; they are usually repeats but may differ in a detail not shown here. Identical values can stand only once. Active and inactive are the calls of the source. How the source made its calls: active means hit-call score of the fitted dose curve at least 0.9, where 1 is the maximum; inactive means score below 0.9.
# Biological target: human Peroxisome proliferator-activated Receptor alpha (PPARa), PPARA (gene 5465) (UniProt Q07869)
# Sequence (Q07869 whole entry, looked up): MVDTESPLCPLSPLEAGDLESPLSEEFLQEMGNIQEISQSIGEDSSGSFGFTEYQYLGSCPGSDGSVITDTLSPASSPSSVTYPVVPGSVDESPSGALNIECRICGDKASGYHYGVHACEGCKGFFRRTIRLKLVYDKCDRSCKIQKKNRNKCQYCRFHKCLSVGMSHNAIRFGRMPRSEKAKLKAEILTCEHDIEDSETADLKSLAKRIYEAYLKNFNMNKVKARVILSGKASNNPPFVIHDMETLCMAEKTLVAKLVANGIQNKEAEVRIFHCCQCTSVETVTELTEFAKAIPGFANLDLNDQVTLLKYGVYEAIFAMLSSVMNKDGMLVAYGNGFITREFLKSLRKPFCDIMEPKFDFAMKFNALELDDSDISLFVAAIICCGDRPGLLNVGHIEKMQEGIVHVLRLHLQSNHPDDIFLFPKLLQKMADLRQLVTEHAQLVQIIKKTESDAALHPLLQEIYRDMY
# Assay: ERF_TW_NR_COA_hPPARA: Eurofins (ERF) Nuclear Receptor (NR) Functional Coactivator Assay for human Peroxisome proliferator-activated Receptor alpha (PPARa) Agonism & Antagonism, conducted at Taiwan lab site
# Experimental: ERF_TW_NR_COA_hPPARA is a biochemical, single-readout assay that uses extracted gene-proteins in a cell-free assay. Measurements were taken 3 hours after chemical dosing in a 96-well plate. See PPARalpha Human NHR Functional Agonist Coactivator Assay, Panlabs.ERF_TW_NR_COA_hPPARA is an assay component calculated from the ERF_TW_NR_COA_hPPARA assay. It is designed to measure FRET using a type of binding reporter as detected by fluorescence intensity of GW7647 with fluorimetry technology.Data from the assay component ERF_TW_NR_COA_hPPARA was analyzed at the assay endpoint, ERF_TW_NR_COA_hPPARA, in the positive analysis fitting direction relative to DMSO as the negative control and baseline of activity. Using a type of binding reporter, gain-of-signal activity can be used to understand changes in binding as they relate to gene PPARA. To generalize the intended target to other relatable targets, this assay endpoint is annotated to the nuclear receptor intended target family, where the subfamily is non-steroidal.
# Human recombinant peroxisome proliferators-activated receptor alpha (PPARA, PPARa, PPAR-alpha) hPPAR, NR1C1) receptors expressed in insect are used. Test compound and/or vehicle is incubated with the 2.5 nM receptors and binding buffer in modified kit buffer pH 7.4 for 3 hours at RT. Determination of the amount of complex formed is read microplate reader (excitation:337 nm, emission: 520/490 nm). Test compound-induced increase fluorescence by 50 percent or more (>/=50%) relative to the 1 uM GW7647 response indicates possible PPARa receptor agonist activity. Test compound-induced inhibition of 20 nM GW7647-induced fluorescence response by 50 percent or more (>/=50%) indicates receptor antagonist activity.
SMILES,AC50,outcome
O=C(O)C(F)(F)C(F)(F)C(F)(F)C(F)(F)C(F)(F)C(F)(F)C(F)(F)F,11.5 µM (active) and 17.1 µM (active),
O=C(O)C(F)(F)C(F)(F)C(F)(F)C(F)(F)C(F)(F)C(F)(F)F,50 µM (active),
O=S(=O)(O)C(F)(F)C(F)(F)C(F)(F)C(F)(F)C(F)(F)C(F)(F)F,,inactive
O=C(O)C(F)(F)OC(F)(F)C(F)(F)OC(F)(F)F,19.3 µM (active),
O=S(=O)(O)C(F)(F)C(F)(F)C(F)(F)C(F)(F)C(F)(F)C(F)(F)C(F)(F)C(F)(F)F,,inactive
